# Test results reported in paper PMC7862700, “An all-to-all approach to the identification of sequence-specific readers for epigenetic DNA modifications on cytosine”.
# Legend:
# Assay in all cases: DAPPL (digital affinity profiling via proximity ligation, sequencing); 10 mM Tris-HCl pH 7.5, 50 mM NaCl, 1 mM DTT, 4% glycerol, room temperature, 30 min; GST-TFs on glutathione beads, 16-mer random dsDNA library, 0.1% formaldehyde crosslink after washing; high values mean tight binding
# FLI1 = target: T1, FLI1 (Homo sapiens, UniProt Q01543 1-452); settings: protein: recombinant; tags: N-terminal GST; dsDNA, one strand shown
# T1 sequence: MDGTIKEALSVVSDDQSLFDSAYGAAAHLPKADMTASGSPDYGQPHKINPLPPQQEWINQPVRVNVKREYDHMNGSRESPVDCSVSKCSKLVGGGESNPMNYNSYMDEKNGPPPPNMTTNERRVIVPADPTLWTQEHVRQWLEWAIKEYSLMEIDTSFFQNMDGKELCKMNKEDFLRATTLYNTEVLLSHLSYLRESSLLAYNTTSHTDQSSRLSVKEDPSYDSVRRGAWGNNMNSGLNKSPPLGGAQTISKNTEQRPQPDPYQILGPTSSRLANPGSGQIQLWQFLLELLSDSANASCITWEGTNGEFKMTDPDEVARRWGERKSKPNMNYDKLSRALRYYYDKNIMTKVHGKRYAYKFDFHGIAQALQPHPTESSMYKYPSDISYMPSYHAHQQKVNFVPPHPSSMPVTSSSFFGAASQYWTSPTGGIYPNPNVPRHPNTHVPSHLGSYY
# Method in brief: (§1)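 Pools of DNA-barcoded human transcription factors, expressed in yeast as GST fusions on glutathione beads and combined with a tag-only sample, were incubated with 200 nmole of a 16-mer random double-stranded DNA library. Incubation took 30 min at room temperature in Tris/NaCl/DTT/glycerol buffer and was followed by washing, 0.1% formaldehyde crosslinking, proximity ligation (BsaI/T4 ligase, 1 h, 37 °C), PCR amplification and sequencing on an Illumina NextSeq500. Binding signal is the ratio of a hexamer's read frequency for a factor to its frequency for the tag-only sample.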
# ELK1 = target: T2, ELK1 (Homo sapiens, UniProt P19419 1-428); settings: protein: recombinant; tags: N-terminal GST; dsDNA, one strand shown
# T2 sequence: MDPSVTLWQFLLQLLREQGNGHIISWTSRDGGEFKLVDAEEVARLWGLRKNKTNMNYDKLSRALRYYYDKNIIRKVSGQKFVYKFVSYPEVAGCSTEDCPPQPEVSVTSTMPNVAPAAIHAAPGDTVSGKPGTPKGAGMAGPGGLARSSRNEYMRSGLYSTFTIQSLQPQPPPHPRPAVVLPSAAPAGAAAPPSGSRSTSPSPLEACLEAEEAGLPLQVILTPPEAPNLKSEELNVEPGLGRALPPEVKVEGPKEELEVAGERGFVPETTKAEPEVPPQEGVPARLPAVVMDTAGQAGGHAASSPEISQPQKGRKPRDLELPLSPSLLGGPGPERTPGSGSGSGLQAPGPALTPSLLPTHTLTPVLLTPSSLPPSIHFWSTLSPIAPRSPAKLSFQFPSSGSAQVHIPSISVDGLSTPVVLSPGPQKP
# Method in brief: as §1
# GABPA = target: T3, GABPA (Homo sapiens, UniProt Q06546 1-454); settings: protein: recombinant; tags: N-terminal GST; dsDNA, one strand shown
# T3 sequence: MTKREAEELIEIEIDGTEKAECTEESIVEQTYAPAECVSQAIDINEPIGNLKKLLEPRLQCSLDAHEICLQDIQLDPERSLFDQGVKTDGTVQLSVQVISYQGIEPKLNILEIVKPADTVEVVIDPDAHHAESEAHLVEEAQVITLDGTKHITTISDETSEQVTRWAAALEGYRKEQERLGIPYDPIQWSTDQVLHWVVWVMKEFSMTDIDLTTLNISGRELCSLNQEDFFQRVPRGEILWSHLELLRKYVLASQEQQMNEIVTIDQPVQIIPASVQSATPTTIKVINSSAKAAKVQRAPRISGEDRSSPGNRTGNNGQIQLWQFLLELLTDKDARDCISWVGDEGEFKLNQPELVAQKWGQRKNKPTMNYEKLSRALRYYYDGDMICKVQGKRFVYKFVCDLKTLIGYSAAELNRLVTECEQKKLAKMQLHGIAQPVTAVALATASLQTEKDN
# Method in brief: as §1
# ERG = target: T4, ERG (Homo sapiens, UniProt P11308 1-479); settings: protein: recombinant; tags: N-terminal GST; dsDNA, one strand shown
# T4 sequence: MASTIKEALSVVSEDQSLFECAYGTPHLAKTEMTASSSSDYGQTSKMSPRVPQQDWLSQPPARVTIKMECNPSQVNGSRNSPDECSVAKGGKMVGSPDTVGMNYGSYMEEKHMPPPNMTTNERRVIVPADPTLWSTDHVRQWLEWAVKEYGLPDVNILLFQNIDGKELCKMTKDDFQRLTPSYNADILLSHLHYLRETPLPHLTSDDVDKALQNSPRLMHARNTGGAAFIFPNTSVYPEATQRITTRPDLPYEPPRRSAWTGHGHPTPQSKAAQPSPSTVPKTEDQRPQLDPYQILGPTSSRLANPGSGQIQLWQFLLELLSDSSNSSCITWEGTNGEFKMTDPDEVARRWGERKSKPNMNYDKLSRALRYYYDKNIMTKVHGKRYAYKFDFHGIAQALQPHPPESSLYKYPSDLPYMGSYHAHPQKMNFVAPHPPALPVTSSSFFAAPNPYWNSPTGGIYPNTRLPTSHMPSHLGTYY
# Method in brief: as §1
# ELF1 = ELF1 (Homo sapiens, UniProt P32519 1-619); settings: protein: recombinant; tags: N-terminal GST; dsDNA, one strand shown
# Method in brief: as §1
# EHF = target: T5, EHF (Homo sapiens, UniProt Q9NZC4 1-300); settings: protein: recombinant; tags: N-terminal GST; dsDNA, one strand shown
# T5 sequence: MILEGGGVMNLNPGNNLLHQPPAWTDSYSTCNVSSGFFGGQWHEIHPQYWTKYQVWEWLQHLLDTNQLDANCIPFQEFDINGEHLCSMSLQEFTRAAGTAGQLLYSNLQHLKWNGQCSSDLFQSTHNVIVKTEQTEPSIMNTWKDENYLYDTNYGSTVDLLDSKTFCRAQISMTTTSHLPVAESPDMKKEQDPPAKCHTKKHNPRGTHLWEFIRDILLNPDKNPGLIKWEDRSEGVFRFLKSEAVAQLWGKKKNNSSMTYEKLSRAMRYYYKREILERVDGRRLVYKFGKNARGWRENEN
# Method in brief: as §1
# SPI1 = SPI1 (Homo sapiens, UniProt P17947 1-270); settings: protein: recombinant; tags: N-terminal GST; dsDNA, one strand shown
# Method in brief: as §1
# SPIB = SPIB (Homo sapiens, UniProt Q01892 1-262); settings: protein: recombinant; tags: N-terminal GST; dsDNA, one strand shown
# Method in brief: as §1
# ELK3 = target: T6, ELK3 (Homo sapiens, UniProt P41970 1-407); settings: protein: recombinant; tags: N-terminal GST; dsDNA, one strand shown
# T6 sequence: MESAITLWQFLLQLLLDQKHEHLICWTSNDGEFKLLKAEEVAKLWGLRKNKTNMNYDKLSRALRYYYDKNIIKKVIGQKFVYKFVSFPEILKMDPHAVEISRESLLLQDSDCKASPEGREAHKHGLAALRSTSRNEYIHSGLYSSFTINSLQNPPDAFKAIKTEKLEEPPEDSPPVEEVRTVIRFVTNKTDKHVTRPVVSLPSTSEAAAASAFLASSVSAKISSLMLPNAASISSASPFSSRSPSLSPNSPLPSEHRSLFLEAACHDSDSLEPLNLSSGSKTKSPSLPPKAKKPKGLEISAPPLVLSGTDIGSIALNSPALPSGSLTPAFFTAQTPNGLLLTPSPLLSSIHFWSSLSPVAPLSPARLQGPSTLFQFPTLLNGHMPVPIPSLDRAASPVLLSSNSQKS
# Method in brief: as §1
# FEV = target: T7, FEV (Homo sapiens, UniProt Q99581 1-238); settings: protein: recombinant; tags: N-terminal GST; dsDNA, one strand shown
# T7 sequence: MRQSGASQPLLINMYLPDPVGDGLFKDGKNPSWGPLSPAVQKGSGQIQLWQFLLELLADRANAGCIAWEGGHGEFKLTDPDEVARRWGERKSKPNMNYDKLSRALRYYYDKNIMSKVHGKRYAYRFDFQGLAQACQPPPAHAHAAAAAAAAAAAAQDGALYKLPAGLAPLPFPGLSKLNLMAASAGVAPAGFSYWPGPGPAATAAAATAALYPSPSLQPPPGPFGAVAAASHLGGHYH
# Method in brief: as §1
# ETV5 = ETV5 (Homo sapiens, UniProt P41161 1-510); settings: protein: recombinant; tags: N-terminal GST; dsDNA, one strand shown
# Method in brief: as §1
# HSF1 = HSF1 (Homo sapiens, UniProt Q00613 1-529); settings: protein: recombinant; tags: N-terminal GST; chain copies: 3; dsDNA, one strand shown
# Method in brief: as §1
# SPIC = target: T8, SPIC (Homo sapiens, UniProt Q8N5J4 1-248); settings: protein: recombinant; tags: N-terminal GST; dsDNA, one strand shown
# T8 sequence: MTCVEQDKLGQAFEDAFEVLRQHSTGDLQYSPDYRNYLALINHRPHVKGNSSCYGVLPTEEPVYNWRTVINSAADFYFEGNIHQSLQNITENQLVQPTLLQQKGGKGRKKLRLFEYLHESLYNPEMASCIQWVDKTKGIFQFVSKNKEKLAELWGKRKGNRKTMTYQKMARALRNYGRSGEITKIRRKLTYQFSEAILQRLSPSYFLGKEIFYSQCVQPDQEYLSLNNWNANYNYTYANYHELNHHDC
# Method in brief: as §1
# ELF4 = ELF4 (Homo sapiens, UniProt Q99607 1-663); settings: protein: recombinant; tags: N-terminal GST; dsDNA, one strand shown
# Method in brief: as §1
# ELK4 = target: T9, ELK4 (Homo sapiens, UniProt P28324-2 1-405); settings: protein: recombinant; tags: N-terminal GST; dsDNA, one strand shown
# T9 sequence: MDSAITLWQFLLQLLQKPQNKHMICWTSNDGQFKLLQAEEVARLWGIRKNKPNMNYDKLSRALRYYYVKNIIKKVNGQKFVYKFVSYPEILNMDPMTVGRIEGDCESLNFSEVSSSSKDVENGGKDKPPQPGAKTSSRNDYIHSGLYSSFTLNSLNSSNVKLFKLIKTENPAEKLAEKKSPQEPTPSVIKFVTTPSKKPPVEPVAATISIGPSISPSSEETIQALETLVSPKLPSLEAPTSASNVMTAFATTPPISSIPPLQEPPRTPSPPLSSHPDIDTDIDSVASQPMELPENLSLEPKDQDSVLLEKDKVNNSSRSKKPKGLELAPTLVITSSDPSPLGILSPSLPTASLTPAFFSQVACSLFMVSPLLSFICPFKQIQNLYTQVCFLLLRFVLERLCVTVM
# Method in brief: as §1
# ETV2 = target: T10, ETV2 (Homo sapiens, UniProt O00321 1-342); settings: protein: recombinant; tags: N-terminal GST; dsDNA, one strand shown
# T10 sequence: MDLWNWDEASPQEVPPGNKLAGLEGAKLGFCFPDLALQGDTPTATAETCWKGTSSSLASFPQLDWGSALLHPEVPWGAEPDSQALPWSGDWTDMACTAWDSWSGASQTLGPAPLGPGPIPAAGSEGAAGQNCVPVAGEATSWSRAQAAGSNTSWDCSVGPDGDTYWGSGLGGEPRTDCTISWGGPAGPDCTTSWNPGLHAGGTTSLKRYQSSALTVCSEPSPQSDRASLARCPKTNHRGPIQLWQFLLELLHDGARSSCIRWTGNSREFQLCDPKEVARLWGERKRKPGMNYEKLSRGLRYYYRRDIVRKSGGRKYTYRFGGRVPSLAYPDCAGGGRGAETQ
# Method in brief: as §1
# ELF3 = target: T11, ELF3 (Homo sapiens, UniProt P78545 1-371); settings: protein: recombinant; tags: N-terminal GST; dsDNA, one strand shown
# T11 sequence: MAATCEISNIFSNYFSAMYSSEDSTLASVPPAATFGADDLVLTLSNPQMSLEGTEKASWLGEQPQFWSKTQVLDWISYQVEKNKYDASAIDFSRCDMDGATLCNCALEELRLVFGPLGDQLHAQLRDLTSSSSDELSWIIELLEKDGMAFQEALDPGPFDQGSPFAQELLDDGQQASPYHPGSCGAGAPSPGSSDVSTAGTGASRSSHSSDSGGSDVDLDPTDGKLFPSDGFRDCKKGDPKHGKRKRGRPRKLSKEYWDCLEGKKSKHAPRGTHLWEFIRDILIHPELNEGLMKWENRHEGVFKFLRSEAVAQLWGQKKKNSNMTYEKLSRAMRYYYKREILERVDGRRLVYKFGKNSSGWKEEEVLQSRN
# Method in brief: as §1
# CRX = CRX (Homo sapiens, UniProt O43186 1-299); settings: protein: recombinant; tags: N-terminal GST; dsDNA, one strand shown
# Method in brief: as §1
# ETV1 = ETV1 (Homo sapiens, UniProt P50549 1-477); settings: protein: recombinant; tags: N-terminal GST; dsDNA, one strand shown
# Method in brief: as §1
# Sequence of CRX (O43186 whole entry): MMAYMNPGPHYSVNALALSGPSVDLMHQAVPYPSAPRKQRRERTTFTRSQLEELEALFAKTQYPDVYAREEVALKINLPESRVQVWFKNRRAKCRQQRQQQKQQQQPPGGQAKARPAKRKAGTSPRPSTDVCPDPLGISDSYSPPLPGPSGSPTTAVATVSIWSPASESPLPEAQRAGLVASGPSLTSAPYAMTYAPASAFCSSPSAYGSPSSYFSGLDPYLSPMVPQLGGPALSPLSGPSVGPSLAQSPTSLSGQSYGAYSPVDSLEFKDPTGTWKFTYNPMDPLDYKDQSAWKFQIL
# Sequence of ETV5 (P41161 whole entry): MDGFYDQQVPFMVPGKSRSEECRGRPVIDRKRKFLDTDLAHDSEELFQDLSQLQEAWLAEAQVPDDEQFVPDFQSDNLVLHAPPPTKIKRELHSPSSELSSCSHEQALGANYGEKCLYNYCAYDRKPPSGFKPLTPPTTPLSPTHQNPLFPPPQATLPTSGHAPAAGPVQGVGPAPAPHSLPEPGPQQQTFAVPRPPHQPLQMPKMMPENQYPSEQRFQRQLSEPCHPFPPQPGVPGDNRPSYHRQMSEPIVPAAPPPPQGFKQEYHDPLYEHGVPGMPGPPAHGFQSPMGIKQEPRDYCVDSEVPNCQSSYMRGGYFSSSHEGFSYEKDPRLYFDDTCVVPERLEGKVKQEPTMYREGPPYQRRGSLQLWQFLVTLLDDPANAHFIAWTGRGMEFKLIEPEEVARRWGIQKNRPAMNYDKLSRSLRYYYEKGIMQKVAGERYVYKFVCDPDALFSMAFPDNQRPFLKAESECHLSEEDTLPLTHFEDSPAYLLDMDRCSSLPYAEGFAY
# Sequence of ETV1 (P50549 whole entry): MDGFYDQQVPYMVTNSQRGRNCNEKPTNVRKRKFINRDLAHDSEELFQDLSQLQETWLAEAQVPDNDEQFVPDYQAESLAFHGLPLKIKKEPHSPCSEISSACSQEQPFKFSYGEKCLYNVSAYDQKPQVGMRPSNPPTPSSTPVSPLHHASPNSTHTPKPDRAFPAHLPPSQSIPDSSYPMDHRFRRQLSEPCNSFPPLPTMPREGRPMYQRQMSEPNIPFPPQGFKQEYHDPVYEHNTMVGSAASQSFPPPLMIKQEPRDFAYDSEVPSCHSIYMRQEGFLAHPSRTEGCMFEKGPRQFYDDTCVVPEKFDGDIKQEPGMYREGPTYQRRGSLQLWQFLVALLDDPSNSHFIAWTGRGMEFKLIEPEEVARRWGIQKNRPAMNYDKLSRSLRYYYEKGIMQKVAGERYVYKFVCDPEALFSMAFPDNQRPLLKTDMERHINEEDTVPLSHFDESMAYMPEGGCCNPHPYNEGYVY
# Sequence of ELF1 (P32519 whole entry): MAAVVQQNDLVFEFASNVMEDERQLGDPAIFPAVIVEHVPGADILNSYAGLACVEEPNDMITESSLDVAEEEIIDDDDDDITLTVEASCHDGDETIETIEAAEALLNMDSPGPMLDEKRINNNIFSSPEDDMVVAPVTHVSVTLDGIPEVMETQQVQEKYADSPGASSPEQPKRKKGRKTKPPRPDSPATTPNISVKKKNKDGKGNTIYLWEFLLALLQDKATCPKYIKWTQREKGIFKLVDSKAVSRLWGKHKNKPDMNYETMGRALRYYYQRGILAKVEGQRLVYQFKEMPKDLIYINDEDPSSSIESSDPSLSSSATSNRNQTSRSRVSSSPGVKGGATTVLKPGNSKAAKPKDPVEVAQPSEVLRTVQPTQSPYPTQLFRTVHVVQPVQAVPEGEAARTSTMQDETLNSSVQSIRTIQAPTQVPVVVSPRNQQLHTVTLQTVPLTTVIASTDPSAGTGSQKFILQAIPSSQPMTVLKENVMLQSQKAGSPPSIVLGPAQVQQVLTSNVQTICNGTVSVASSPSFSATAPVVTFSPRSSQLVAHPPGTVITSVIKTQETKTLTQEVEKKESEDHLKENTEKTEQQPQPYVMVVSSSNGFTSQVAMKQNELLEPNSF
# Sequence of HSF1 (Q00613 whole entry): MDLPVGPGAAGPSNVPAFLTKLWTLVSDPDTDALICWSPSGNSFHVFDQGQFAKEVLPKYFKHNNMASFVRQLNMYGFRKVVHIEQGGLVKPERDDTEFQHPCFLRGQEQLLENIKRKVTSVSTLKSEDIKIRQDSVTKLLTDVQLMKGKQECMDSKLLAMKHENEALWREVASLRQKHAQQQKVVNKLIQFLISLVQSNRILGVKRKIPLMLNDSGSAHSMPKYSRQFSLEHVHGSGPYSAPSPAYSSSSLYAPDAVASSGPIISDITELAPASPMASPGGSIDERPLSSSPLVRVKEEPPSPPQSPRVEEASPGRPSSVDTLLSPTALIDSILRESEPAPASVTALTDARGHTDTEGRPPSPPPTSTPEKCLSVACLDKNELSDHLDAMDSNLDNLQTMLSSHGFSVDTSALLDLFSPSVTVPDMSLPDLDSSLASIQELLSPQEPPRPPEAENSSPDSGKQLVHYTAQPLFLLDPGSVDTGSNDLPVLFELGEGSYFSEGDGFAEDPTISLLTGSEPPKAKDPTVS
# Sequence of SPIB (Q01892 whole entry): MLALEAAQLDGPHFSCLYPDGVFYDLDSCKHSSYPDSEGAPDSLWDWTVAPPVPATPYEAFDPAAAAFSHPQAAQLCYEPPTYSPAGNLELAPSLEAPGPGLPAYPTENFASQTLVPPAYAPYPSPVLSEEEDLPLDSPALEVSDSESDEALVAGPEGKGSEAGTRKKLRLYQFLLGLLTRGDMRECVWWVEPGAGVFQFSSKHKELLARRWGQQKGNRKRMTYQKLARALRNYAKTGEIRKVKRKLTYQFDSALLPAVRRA
# Sequence of ELF4 (Q99607 whole entry): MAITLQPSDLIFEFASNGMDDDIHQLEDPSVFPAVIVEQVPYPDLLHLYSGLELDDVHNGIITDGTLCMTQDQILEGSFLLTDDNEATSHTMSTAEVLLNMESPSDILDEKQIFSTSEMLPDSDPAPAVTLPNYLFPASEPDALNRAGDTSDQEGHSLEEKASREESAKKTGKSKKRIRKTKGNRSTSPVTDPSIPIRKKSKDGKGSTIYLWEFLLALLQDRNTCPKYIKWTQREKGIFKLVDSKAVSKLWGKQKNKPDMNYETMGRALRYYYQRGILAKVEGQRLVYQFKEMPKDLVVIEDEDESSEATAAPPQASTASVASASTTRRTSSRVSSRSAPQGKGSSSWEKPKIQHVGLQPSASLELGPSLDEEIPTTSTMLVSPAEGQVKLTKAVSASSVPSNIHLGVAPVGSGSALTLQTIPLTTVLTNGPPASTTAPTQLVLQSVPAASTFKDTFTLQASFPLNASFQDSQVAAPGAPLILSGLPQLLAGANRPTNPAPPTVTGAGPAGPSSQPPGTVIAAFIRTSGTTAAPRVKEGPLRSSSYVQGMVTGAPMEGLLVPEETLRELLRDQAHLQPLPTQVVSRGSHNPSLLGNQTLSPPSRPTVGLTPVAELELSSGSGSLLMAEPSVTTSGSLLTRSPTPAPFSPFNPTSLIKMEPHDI
sequence,measurement,setting,value
TTCTGG,binding signal,FLI1,"1.36 fold enrichment (6-mer frequency, TF over GST control)"
same,binding signal,ELK1,"1.16 fold enrichment (6-mer frequency, TF over GST control)"
same,binding signal,GABPA,"1.32 fold enrichment (6-mer frequency, TF over GST control)"
same,binding signal,ERG,"1.31 fold enrichment (6-mer frequency, TF over GST control)"
same,binding signal,ELF1,"1.14 fold enrichment (6-mer frequency, TF over GST control)"
same,binding signal,EHF,"1.2 fold enrichment (6-mer frequency, TF over GST control)"
same,binding signal,SPI1,"1.24 fold enrichment (6-mer frequency, TF over GST control)"
same,binding signal,SPIB,"1.18 fold enrichment (6-mer frequency, TF over GST control)"
same,binding signal,ELK3,"1.48 fold enrichment (6-mer frequency, TF over GST control)"
same,binding signal,FEV,"1.19 fold enrichment (6-mer frequency, TF over GST control)"
same,binding signal,ETV5,"1.16 fold enrichment (6-mer frequency, TF over GST control)"
same,binding signal,HSF1,"4.45 fold enrichment (6-mer frequency, TF over GST control)"
same,binding signal,SPIC,"1.36 fold enrichment (6-mer frequency, TF over GST control)"
same,binding signal,ELF4,"1.29 fold enrichment (6-mer frequency, TF over GST control)"
same,binding signal,ELK4,"1.35 fold enrichment (6-mer frequency, TF over GST control)"
same,binding signal,ETV2,"1.42 fold enrichment (6-mer frequency, TF over GST control)"
same,binding signal,ELF3,"1.21 fold enrichment (6-mer frequency, TF over GST control)"
same,binding signal,CRX,"1.76 fold enrichment (6-mer frequency, TF over GST control)"
same,binding signal,ETV1,"1.21 fold enrichment (6-mer frequency, TF over GST control)"
